The structures appear in SMILES notation. About 15 (0.02%) of roughly 75,000 compounds were called active. Another 3% or so got no clear call; they are omitted. What follows is part of a selection rich in actives, with near analogues and random picks from the rest. A call without a number means that no potency is given here. A number with no mark means an inactive call. Calls come from the whole dose curve; as a rule, active = well fitted inhibition curve with a large enough effect in the main read-out, with a control signal flat (not every such curve was filed as active); inconclusive = small, poorly fitted or top-dose-only effect, or a change in a side signal; inactive = flat fitted curve, though single readings scatter.

From PubChem BioAssay AID889 (National Center for Advancing Translational Sciences (NCATS), 2007) come the findings set out here.
Potency is the fitted concentration of half-maximal effect.

Caspase-7 (Homo sapiens), sequence (P55210 24-198 limits assumed): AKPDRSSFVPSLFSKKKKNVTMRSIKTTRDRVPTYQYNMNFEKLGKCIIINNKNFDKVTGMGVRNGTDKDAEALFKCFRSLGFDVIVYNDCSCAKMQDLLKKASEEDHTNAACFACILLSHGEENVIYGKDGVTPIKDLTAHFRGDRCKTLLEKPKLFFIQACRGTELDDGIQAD
Caspase-7 (Homo sapiens), sequence (P55210 207-303 limits assumed): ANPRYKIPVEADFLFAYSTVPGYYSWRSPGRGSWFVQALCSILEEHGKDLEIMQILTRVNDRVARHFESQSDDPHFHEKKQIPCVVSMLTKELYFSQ

This test has as its target Caspase-7 (Homo sapiens) (UniProt P55210). The test can be described thus: qHTS Assay for Allosteric/Competitive Inhibitors of Caspase-7. The following applies: recombinant caspase-7, Ac-DEVD-AFC fluorescence rate; series mostly up to 57.5 µM. From the text: NIH Molecular Libraries Screening Centers Network [MLSCN]
NIH Chemical Genomics Center [NCGC]
PI Name: Dr. James Wells,
Dr. Enrique Perez-Paya, Dr.Janice Williams, Dr. Dennis Wolan, a person
The caspases (Cysteine Aspartyl Protease) comprise a related family of 14 dimeric proteases that are critical mediators of apoptosis (programmed cell death) and inflammation. The caspases represent an important class of drug targets for stroke, ischemia, cancer and inflammatory diseases. […] One goal of this project was to identify compounds that act as allosteric inhibitors via stabilizing the procaspase form of the enzyme. Previous work in Well's laboratory has shown that such allosteric inhibitors can be identified and these act by binding at the dimer interface of enzyme (Hardy, Lam et al., 2004).
The biochemical assay was configured using purified caspase 7 at a high enzyme concentration to promote formation of the homodimers and thus facilitate the identification of allosteric inhibitors. The overall goal was to identify reversible inhibitors with better drug-like properties than the currently available set of aspartyl-containing peptidomimetics that covalently bind the active site. Caspase 7 was assayed using the profluorescent substrate Ac-DEVD-AFC. After initiation of the assay with substrate the plates were rapidly read using an automated robotic system (Kalypsys, Inc.) to maintain consistent timing. A kinetic mode of detection was used where the initial rate was collected (estimated final product formation was ~10%). Compounds were screened as a concentration-titration series that ranged from 57 uM to 0.7 nM. Below is the protocol used for caspase 7.
NCGC Assay Protocol Summary:
Caspase 7 was prepared in buffer (50 mM HEPES pH 7.5, 50 mM KCl, 200 mM NaCl, 10 mM DTT, 0.1% CHAPS) at a concentration of 66.6 nM and 3 uL was dispensed to all wells using black solid Kalypsys 1536-well plates. 20 nL of DMSO containing compounds was added using a pin-tool (Kalypsys Inc.) to columns 5-48. Then 20 nL of DMSO solution from a control plate was added to columns 1-4. Controls were: Column 1, 16 point titration with each concentration in duplicate (1:1 dilutions in DMSO; final starting concentration was 57 uM) of the caspase 7 inhibitor Ac-DEVD-CHO (Alexis Biochemicals); Column 2, a 16 point titration with each concentration in duplicate of the free AFC fluorophore prepared in DMSO (Alexis Biochemicals), final starting was 40 uM; Column 3 neutral (DMSO only) control; Column 4: DMSO alone, to serve as a negative control (no substrate was added). Then 1 uL of 20 uM the substrate Ac-DEVD-AFC (Alexis Biochemicals) prepared in the same buffer was dispensed to all wells except columns 2 and 4 and the plates were immediately transferred (< 1 min) to the Viewlux. The plates were then exposed using 405 nm excitation/520 nm emission filters for 4 sec and read at 20 sec intervals for 3 min. Final enzyme concentration was 50 nM and the final substrate concentration was 5 uM.
Concentration-response curves were fitted to the data calculated from slope of the linear regression of fluorescent intensity versus time (the rate). The concentration-effect curves were then classified based on curve quality (r2), response magnitude and degree of measured activity. […] Inconclusive compounds had appreciable concentration-dependent effects on both the measured rate and the interpolated basal fluorescence intensity at the start of the reaction but where the basal fluorescent intensity was marginal (e.g. < 10-fold). Inconclusive compounds also encompass highly fluorescent compounds (>100-fold increases in fluorescent intensities values relative to controls) where artificial concentration-dependent decreases in the rate occurred at high compound concentrations due to fluorescent interferences.
Keywords: Caspase 7, proteases, profluorescent, MLSMR, MLSCN, NIH Roadmap, qHTS, NCGC
(In general: qHTS replaces the single test concentration by a dilution series.)
As to `CC1(C)OC2CO[C@]3(COS(N)(=O)=O)OC(C)(C)OC3C2O1` (stereo partly specified), the activity change, negative = inhibition entry was “inactive”. Same read-out and setting: to `CN1CCCC1CCO[C@@](C)(c1ccccc1)c1ccc(Cl)cc1` (stereo partly specified) belongs “inactive”; to `CCOC(=O)C1CCCN(C(=O)c2ccc(CS(=O)(=O)c3ccc(Br)cc3)o2)C1` (stereo unspecified), “inactive”; to `CCC(CCC(C)C1CCC2C3CC=C4CC(O)CC[C@@]4(C)C3CC[C@@]12C)C(C)C` (stereo partly specified), “inactive”.

Take `Clc1ccc(C2[C@H]3CN(CC4CCCCC4)[C@H](c4ccccc4)C34CC2(c2cccnc2)C4)cn1` (stereo partly specified): the activity change, negative = inhibition entry is “inactive”. On the same count and under the same terms, to `COC(=O)[C@@H]1C[C@@]2(O)[C@H](O)[C@H](O)[C@H](O)C[C@H]2N1Cc1ccc(C)s1` belongs “inactive”. On the same count and under the same terms, the entry for `C/C=C(/C)C(=O)OC1Cc2c(ccc3ccc(=O)oc23)OC1(C)C` (stereo unspecified) is “inactive”; for `O=C(Oc1cc(OC(=O)c2ccccc2)c2c(c1)OC(c1ccc(OC(=O)c3ccccc3)c(OC(=O)c3ccccc3)c1)[C@@H](OC(=O)c1ccccc1)C2)c1ccccc1` (stereo partly specified) it is “inactive”; for `Nc1ncnc2c1ncn2C1CC(O)C(CO)O1` (stereo unspecified) it is “inactive”. On the same count and under the same terms, to `CC(=O)N(CN1C(=O)C2CC=CCC2C1=O)c1cccc(Cl)c1` (stereo unspecified) belongs “inactive”. For `O=C(O)c1c(Br)c(Br)c(Br)c(Br)c1C1c2ccc(O)cc2Oc2cc(O)ccc21`, the Potency is 3.98 µM (active). On to `CC(C)N(CCNC(=O)c1ccc(-n2c(=O)c(=O)[nH]c3ccccc32)cc1)C(C)C`, for which the activity change, negative = inhibition entry is “inactive”. On to `O=C(CSc1nc2ncccc2[nH]1)Nc1ccc2c(c1)OCCO2`, for which the activity change, negative = inhibition result was “inactive”.

As to `Cc1ccc(CNC(=O)C2CCCN(S(C)(=O)=O)C2)cc1` (stereo unspecified), the activity change, negative = inhibition entry was “inactive”. Same read-out and setting: to `Cc1cc(C)c(C)c(S(=O)(=O)Nc2ccc(O)cc2)c1C` belongs “inactive”; to `Nc1nc2nc(Cl)[nH]c2c(=O)[nH]1`, “inactive”.

Turning to `COc1ccc(CCC(=O)c2c(O)cc(OC3OC(CO)C(O)C(O)C3O[C@@H]3OC(C)C(O)C(O)C3O)cc2O)cc1O` (stereo partly specified), the activity change, negative = inhibition entry was “inactive”.

In the case of `COc1ccc(N2C(=O)CN=C2Nc2cccc(C)c2C)cc1OC`, the activity change, negative = inhibition result was “inactive”. The same measure, in the same setting: the entry for `COc1ccc(S(=O)(=O)N(C)CC(=O)Nc2ccc3c(c2)OCCO3)cc1OC` is “inactive”; for `CC(C)=CCC/C(C)=C/CO/N=C1/C[C@@H](O)[C@@H](O)[C@@H]2[C@@H]3C(=O)N(C(C)(C)C)C(=O)[C@H]3CC[C@H]12` it is 0.517% [at 11.5 µM]; for `COc1ccc(OC)c2[nH]c(=O)c(CCNC(=O)C(C)(C)C)cc12` it is “inactive”. With `CCOC(=O)C1CCN(C(=O)COc2cc(C)c(Br)c(C)c2)CC1`, the activity change, negative = inhibition entry is “inactive”.

As for `CC1CC[C@@]23CCC4(C)[C@@]5(C)CCC6C(C)(C)C(O)CC[C@@]6(C)C5C=C[C@@]4(OC2=O)C3C1C` (stereo partly specified), the activity change, negative = inhibition entry is “inactive”. The same measure, in the same setting: to `Cc1cnc(C(=O)OCC(=O)Nc2ccc(Cl)cc2Cl)cn1` belongs “inactive”; to `COC1C[C@@H](O[C@@H]2C(C)C(=O)OC(C)C(C)C(O)C(C)C(=O)[C@@]3(CO3)CC(C)C(OC3OC(C)CC(N(C)C)C3O)C2C)OC(C)[C@@H]1O` (stereo partly specified), “inactive”; to `C=C1C([C@@]2(C)C(OC(C)=O)CC(=O)O[C@@](C)(COC(C)=O)C2CC(=O)OC)C(OC=O)C(OC(=O)C(O)C(C)CC)[C@]2(C)C(c3ccoc3)CC(=O)C12O` (stereo partly specified), “inactive”.

Regarding `O=C(CSc1nc2ccccc2o1)N1CCN(c2ccccc2)CC1`, the activity change, negative = inhibition entry was “inactive”. The same measure, in the same setting: the entry for `Cc1nn2c3cc(N4CCOCC4)ccc3nc2c2ccccc12` is “inactive”. Regarding `CC[C@@H]1Cc2cc(O)ccc2C2=C1c1ccc(O)cc1C[C@H]2CC`, the activity change, negative = inhibition result is “inactive”. On the same count and under the same terms, to `COc1ccc(C2CC(=O)c3c(O)cc(OC4OC(COC5OC(C)C(O)C(O)C5O)C(O)C(O)C4O)cc3O2)cc1O` (stereo unspecified) belongs “inactive”; to `O=C(Nc1nsc(-c2ccccc2)n1)c1ccncc1`, “inactive”; to `COc1cccc(N2CCN(C(=O)C3CCCN(S(=O)(=O)c4cnc[nH]4)C3)CC2)c1` (stereo unspecified), “inactive”.

Regarding `CCCCOC(=O)CNc1nnc(SCC(=O)OCC)[nH]c1=O`, the activity change, negative = inhibition entry is “inactive”.

For the molecule `Cc1c(NC(=O)Nc2ccccc2Cl)sc(=S)n1C`, the activity change, negative = inhibition result is “inactive”. With `COC(=O)[C@@H]1C[C@@]2(O)[C@@H](O)[C@@H](O)[C@@H](O)C[C@H]2N1Cc1ccc(C)s1`, the activity change, negative = inhibition result is “inactive”.

Turning to `CCN1CCN(C(=O)c2ccccc2N(C)S(=O)(=O)c2ccc(C)cc2)CC1`, the activity change, negative = inhibition entry is “inactive”.
